# Test results from PubChem BioAssay (EPA / NIEHS).
# Inconclusive results are not listed. Active and inactive are the calls of the source. Rule for the calls: active = hit-call score of the fitted dose curve at least 0.9, where 1 is the maximum; inconclusive = response in the unintended direction; inactive = score below 0.9.
# Test: Tanguay_ZF_120hpf_ActivityScore_legacy: (Legacy) Oregon State University Tanguay Lab 120 Hour Post-fertilization zebrafish Assay Score for Activity (AID 2283742);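 for AC50: static exposure from 6 hpf until 120 hpf at 28 °C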
# In short: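 Tropical 5D wild-type zebrafish embryos, dechorionated with pronase at 4 hpf, were exposed singly from 6 hpf to 120 hpf statically at 28C in 0.64% DMSO. Malformations and mortality were scored as binary by brightfield, with the activity score combining 18 morphology components.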
Structure (SMILES),outcome,AC50
O=[N+]([O-])C(CO)(CO)CO,inactive,–
CCc1c(C(=O)NN2CCCCC2)nn(-c2ccc(Cl)cc2Cl)c1-c1ccc(Br)cc1,–,39.9 µM (active)
CC(=O)OCCOCCOCCOC(C)=O,inactive,–
C=CCc1ccc(O)c(OC)c1,inactive,–
CCCCCCOCCO,inactive,–
C[Si]1(C)O[Si](C)(C)O[Si](C)(C)O[Si](C)(C)O1,inactive,–
COC(=O)c1ccc(O)cc1,inactive,–
FC(F)(F)C(F)(F)C(F)(F)C(F)(F)C(F)(F)C(F)(F)CCI,inactive,–
CCCCCCCCCCCC(=O)OC,inactive,–
CCCCc1ccc2c(n1)[C@@H](c1ccc(OC)cc1C[C@H](C)C(=O)O)[C@H](C(=O)O)[C@H]2c1ccc2c(c1)OCO2,inactive,–
NC(=O)Cn1c(=O)cc(CCN2CCN(c3nccc4sccc34)CC2)c2ccc(F)cc21,inactive,–
C=CCOC(=O)c1ccccc1C(=O)OCC=C,–,37.4 µM (active)
COc1ccc(S(=O)(=O)N2C(=O)[C@@](c3ccccc3OC)(N3C[C@H](O)C[C@H]3C(=O)N(C)C)c3cc(Cl)ccc32)c(OC)c1,inactive,–
Oc1ccc2c(c1)OC[C@@H](N1CCC(O)(c3ccc(F)cc3)CC1)[C@H]2O,inactive,–
CCCCCCCC=O,inactive,–
CNCc1cc(F)ccc1Oc1ccc(Cl)c(Cl)c1,inactive,–
Nc1ccc2c(c1)C(=O)c1ccccc1C2=O,inactive,–
CCNc1cccc(C)c1,inactive,–
COc1ccc(C)cc1N,inactive,–
CCCCOC(=O)CCCCCCCCC(=O)OCCCC,inactive,–
Cc1nc(-c2ccc3c(c2)CCN(CCC2CCC(NC(=O)/C=C/c4ccc(F)cc4)CC2)CC3)no1 (stereo not drawn),inactive,–
COCCOC[C@H](CC1(C(=O)NC2CCC(C(=O)O)CC2)CCCC1)C(=O)Oc1ccc2c(c1)CCC2 (stereo partly drawn),inactive,–
Clc1cc(Cl)c(Cl)cc1Cl,inactive,–
c1cc(-c2ccncc2)ccn1,inactive,–
CCCCCC(=O)O,inactive,–
CC(CO)OC(C)CO (stereo not drawn) (tested in a mixture with another compound),inactive,–
OC[C@@H](O)[C@@H](O)[C@H](O)[C@H](O)CO,inactive,–
NCCO,inactive,–
O=C(O)Cc1ccccc1Nc1c(Cl)cccc1Cl,–,35 µM (active)

# Test: ArunA_CellTiter_hNC: Viability Assessment in the ArunA Biomedical's Oris Neural Crest (hNC) Cell Migration Assay (AID 2283752)
# In short: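 Viability of embryonic neural crest stem cells from the H9 line is scored 72 h after dosing, with DMSO as negative control and baseline. A drop in CellTiter Aqueous One signal indicates cytotoxicity.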
row,Structure (SMILES),outcome
1,COC(=O)c1ccc(O)cc1,inactive
2,CCCCc1ccc2c(n1)[C@@H](c1ccc(OC)cc1C[C@H](C)C(=O)O)[C@H](C(=O)O)[C@H]2c1ccc2c(c1)OCO2,inactive
3,OC[C@@H](O)[C@@H](O)[C@H](O)[C@H](O)CO,inactive

# Test: ArunA_Migration_hNC: ArunA Biomedical's Oris Neural Crest (hNC) Cell Migration Assay (AID 2283755)
# In short: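 Human H9-derived neural crest stem cells, 60,000/well on Matrigel, 16 h at 37C, then 72 h chemical exposure after seeding-stopper removal. Migration into detection zone read as calcein-AM fluorescence (ex494/em517), relative to DMSO.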
row,Structure (SMILES),outcome
1,COC(=O)c1ccc(O)cc1,inactive
2,CCCCc1ccc2c(n1)[C@@H](c1ccc(OC)cc1C[C@H](C)C(=O)O)[C@H](C(=O)O)[C@H]2c1ccc2c(c1)OCO2,inactive
3,OC[C@@H](O)[C@@H](O)[C@H](O)[C@H](O)CO,inactive

# Test: ArunA_NOG_NucleusCount: ArunA Biomedical's Neurite Outgrowth (NOG) Assay for Nucleus Count (AID 2283756)
# Protocol: ArunA_NOG (Neurite Outgrowth) is a cell-based, image-based assay that uses human H9-derived embryonic differentiated neurons (hNN). Measurements were taken 48 hours after chemical dosing in a 96-well plate.ArunA_NOG_NucleusCount is an assay component measured from the ArunA_NOG assay. It is designed to make measurements of viability related to the number of neurons, using a form of viability reporter, as detected with fluorescence intensity signals by HCS Fluorescent Imaging technology. Data from the assay component ArunA_NOG_NucleusCount was analyzed at the endpoint, ArunA_NOG_NucleusCount, in the positive analysis fitting direction relative to DMSO as the negative control and baseline of activity. Using a type of viability reporter, loss-of-signal activity can be used to understand viability. To generalize the intended target to other relatable targets, this assay endpoint is annotated to the neurodevelopment intended target family, where the subfamily is neurite outgrowth.
# Chemical treatment: Differentiated hNN cells were seeded and immediately exposed to test medium for 48 h. Following chemical exposure, cell bodies were stained with Hoechst 33,258 to quantitate viable neuron count and neurites were labeled with bIII-tubulin/DyLight1 488. High content imaging assessed the neurite outgrowth endpoints: neurite total length per neuron (um), neurite count per neuron, and branch points per neurite using the methods described in (Harrill et al 2010). Measurements of hN2 morphology: (Beta)III-Tubulin stained cell cultures were allowed to warm to room temperature. Plates were then loaded into a Cellomics ArrayScan VTI HCS reader high-content imaging system (ThermoFisher Scientific, Waltham, MA) for automated image acquisition and morphometric analyses. This system consists of an epifluorescent microscope with an EXFO X-cite 120 metal-halide arc lamp, motorized imaging objectives, stage and excitation/emission filter wheel and a 12-bit high-resolution CCD camera connected to a Dell Intel Xenon computer terminal with 2 GHz processor. Image acquisition and storage was performed using the vHCS Scan software package, version 6.6.1.4. Matched fluorescent images of Hoechst-stained nuclei and (beta)III-tubulin/DyLight 488 immunolabeled cells were acquired using 365/515 (channel 1) and 475/515 (channel 2) nm excitation/emission filter couplings, respectively, with a 20x objective (Zeiss, Inc., Thornwood, NY). Fixed integration times for image acquisition in each channel were determined by manual sampling of control-treated wells across multiple plates. A matching pseudocolored composite image of Hoechst-stained nuclei (blue) and (beta)III-tubulin/DyLight 488 labeled cell bodies and neurites (green). The Neural Profiling BioApplication performs automated image analysis in a sequential manner as follows. Briefly, nuclei were identified in channel 1 as bright objects on a dark background. Nuclei with size and intensity values outside of the ranges determined a priori for viable cells were identified in the channel 1 image and rejected from further analyses. Spatial coordinates from the channel 1 image were then superimposed on the matching channel 2 image. Cell body masks in channel 2 were then cast based on positional data from channel 1 nuclei and a set of user-defined geometric and signal intensity-based parameters. Cell bodies corresponding to valid neurons were then selected and invalid cell bodies rejected. Parameters for valid cell body selection include the presence of exactly one nucleus within the cell body mask, a requirement that the nucleus met the gating criteria imposed in channel 1, a requirement that at least 25% of the nucleus perimeter is bounded by DyLight 488 labeled cytoplasm and a requirement that the total cell body area not exceed 4000 um2. Neurites emerging from the selected cell bodies were then individually traced and measured. For this study, neurites were defined as processes >10 um in length. […]
Structure (SMILES),AC50,outcome
COC(=O)c1ccc(O)cc1,13.7 µM (active),–
CCCCc1ccc2c(n1)[C@@H](c1ccc(OC)cc1C[C@H](C)C(=O)O)[C@H](C(=O)O)[C@H]2c1ccc2c(c1)OCO2,–,inactive
OC[C@@H](O)[C@@H](O)[C@H](O)[C@H](O)CO,50 µM (active),–
